This note sets out measurements from PubChem BioAssay (NCI).

The panel holds about 79,000 compounds, 15% with a hit somewhere; the sample as a whole holds those more often. Unmarked numbers belong to inactive results. The source made the active and inactive calls. Rule as the data show it: active = growth inhibition above about 70%; inactive = the rest.

The nature of test [1]: NCI Yeast Anticancer Drug Screen. Data for the rad50 strain (AID 155).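 Also: 0% = growth of vehicle-only cultures of the same strain.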 As to conditions: S. cerevisiae rad50 strain growth inhibition, hits give high values. Summed up: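 Genetically altered yeast (DNA repair pathway); compound treatment; growth inhibition vs vehicle ctrl.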
The nature of test [2]: NCI Yeast Anticancer Drug Screen. Data for the mec2-1 strain (AID 157). Conditions: S. cerevisiae mec2-1 strain, hits give high values. The procedure, abridged: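 Test agents were screened against the mec2-1 yeast strain, with defined DNA repair or cell cycle alteration. Growth was scored as inhibition against vehicle-only controls.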
Test [3] can be described thus: NCI Yeast Anticancer Drug Screen. Data for the sgs1 mgt1 strain (AID 161).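 Also: 0% = growth of cultures given vehicle only.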 As to conditions: S. cerevisiae sgs1 mgt1 strain, hits give high values. The procedure, abridged:
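Inhibition of yeast growth, normalised to vehicle-treated controls, is reported for a strain bearing genetic alterations in DNA damage repair.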

A short description of test [4]: NCI Yeast Anticancer Drug Screen. Data for the cln2 rad14 strain (AID 165).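 Also: 0% = growth equal to vehicle treated cultures.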 As to conditions: S. cerevisiae cln2 rad14 strain, hits give high values. Summed up:
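Growth of compound-exposed yeast (cln2 rad14 genotype) measured and expressed as inhibition relative to vehicle.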

Test [5] in a line: NCI Yeast Anticancer Drug Screen. Data for the bub3 strain (AID 167). Conditions: S. cerevisiae bub3 mutant strain, hits give high values. Summed up:
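Yeast carrying a defined mutation is treated with each compound, and growth is compared with that of vehicle-exposed cells to give inhibition.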

The nature of test [6]: NCI Yeast Anticancer Drug Screen. Data for the mlh1 rad18 strain (AID 175). As to conditions: S. cerevisiae mlh1 rad18 strain growth inhibition, hits give high values. Summed up: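 In this whole-cell yeast screen, a strain with altered DNA damage repair is challenged with compound, and its growth is measured against matched vehicle-treated controls.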
The mark [7] stands for this setting: at 5.0 µM (retest, dose inferred, filed as 0.5).
Where [8] appears, read: at 50.0 µM (retest, dose inferred, filed as 5.0).

For the molecule `CCCNC(=O)c1ccccc1`, the growth inhibition was -1% in test [1] (setting [7]); -5% in test [1] (setting [8]); 4% in test [1] (at 50.0 µM); 2% in test [2] (setting [7]); -2% in test [2] (setting [8]); 13.2% in test [2] (at 50.0 µM). Further, the growth inhibition in test [3] (setting [7]) is 1%; in test [3] (setting [8]), -5%; in test [3] (at 50.0 µM), 2.85%; in test [4] (setting [7]), -6%; in test [4] (setting [8]), -2%; in test [4] (at 50.0 µM), 70.8% (active). Moreover, the growth inhibition in test [5] (setting [7]) is -5%; in test [5] (setting [8]), -9%; in test [5] (at 50.0 µM), 22.7%; in test [6] (setting [7]), -2%; in test [6] (setting [8]), -5%; in test [6] (at 50.0 µM), 7.6%.

Regarding `CCc1cccc(CC)c1Nc1nc2c(s1)C(=O)c1ccccc1C2=O`, the growth inhibition in test [1] (setting [7]) was 100% (active); in test [1] (setting [8]), 99% (active); in test [1] (at 50.0 µM) it was 89.5% (active); in test [2] (setting [7]), 100% (active); in test [2] (setting [8]) it was 99% (active); in test [2] (at 50.0 µM), 91.9% (active). The growth inhibition is 100% (active) in test [3] (setting [7]); 99% (active) in test [3] (setting [8]); 92.7% (active) in test [3] (at 50.0 µM); 87% (active) in test [4] (setting [7]); 98% (active) in test [4] (setting [8]); 90.3% (active) in test [4] (at 50.0 µM). Also, the growth inhibition in test [5] (setting [7]) is 100% (active); in test [5] (setting [8]), 99% (active); in test [5] (at 50.0 µM), 92.2% (active); in test [6] (setting [7]), 99% (active); in test [6] (setting [8]) it was 98% (active); in test [6] (at 50.0 µM), 90.8% (active).

Turning to `COc1cc(-c2oc(C=Nc3ccccc3)c([N+](=O)[O-])c2-c2ccc(O)c(OC)c2)ccc1O`, the growth inhibition in test [1] (setting [7]) is 22%; in test [1] (setting [8]), 32%; in test [1] (at 50.0 µM) it was 34.1%; in test [2] (setting [7]), 19%; in test [2] (setting [8]), 38%; in test [2] (at 50.0 µM), -7.5%. The growth inhibition in test [3] (setting [7]) was -14%; in test [3] (setting [8]), 74% (active); in test [3] (at 50.0 µM), 31.4%; in test [4] (setting [7]) it was 7%; in test [4] (setting [8]) it was 74% (active); in test [4] (at 50.0 µM) it was -18.1%. In addition, the growth inhibition is 5% in test [5] (setting [7]); 91% (active) in test [5] (setting [8]); -16.8% in test [5] (at 50.0 µM); 25% in test [6] (setting [7]); 61% in test [6] (setting [8]); 1.65% in test [6] (at 50.0 µM).

Consider `COC(=O)C(=O)C(C(=O)Nc1cccc(C)c1C)C1Sc2ccccc2NC1=O` (stereo not given), for which the growth inhibition in test [1] (setting [7]) was 99% (active); in test [1] (setting [8]), 99% (active); in test [1] (at 50.0 µM), 51.1%; in test [2] (setting [7]), 88% (active); in test [2] (setting [8]), 88% (active); in test [2] (at 50.0 µM) it was 70.2% (active). Moreover, the growth inhibition was 99% (active) in test [3] (setting [7]); 99% (active) in test [3] (setting [8]); 69.5% in test [3] (at 50.0 µM); 95% (active) in test [4] (setting [7]); 95% (active) in test [4] (setting [8]); 52.8% in test [4] (at 50.0 µM). Further, the growth inhibition in test [5] (setting [7]) was 65%; in test [5] (setting [8]), 65%; in test [5] (at 50.0 µM), 81.7% (active); in test [6] (setting [7]) it was 92% (active); in test [6] (setting [8]), 92% (active); in test [6] (at 50.0 µM) it was 81.5% (active).

With `CC1CC(N)=NC1C(=O)NCCC#N` (stereo not given), the growth inhibition in test [1] (setting [7]) was 20%; in test [1] (setting [8]), 8%; in test [1] (at 50.0 µM), 10.9%; in test [2] (setting [7]), 27%; in test [2] (setting [8]), 8%; in test [2] (at 50.0 µM), 3.25%. In addition, the growth inhibition in test [3] (setting [7]) is 38%; in test [3] (setting [8]), 17%; in test [3] (at 50.0 µM), 64.1%; in test [4] (setting [7]), 14%; in test [4] (setting [8]), 2%; in test [4] (at 50.0 µM), 72% (active). Besides, the growth inhibition in test [5] (setting [7]) is 25%; in test [5] (setting [8]) it was -12%; in test [5] (at 50.0 µM), 62.6%; in test [6] (setting [7]) it was 30%; in test [6] (setting [8]), 11%; in test [6] (at 50.0 µM), 66.7%.

Turning to `Nc1nc(-c2ccccc2)cc(-c2ccccc2O)n1`, the growth inhibition is 7% in test [1] (setting [7]); -1% in test [1] (setting [8]); 40.8% in test [1] (at 50.0 µM); 0% in test [2] (setting [7]); 15% in test [2] (setting [8]); 20.5% in test [2] (at 50.0 µM). Also, the growth inhibition in test [3] (setting [7]) was 12%; in test [3] (setting [8]), 19%; in test [3] (at 50.0 µM), 62.6%; in test [4] (setting [7]), 13%; in test [4] (setting [8]), 9%; in test [4] (at 50.0 µM), 69.2%. For the same molecule, the growth inhibition in test [5] (setting [7]) was 9%; in test [5] (setting [8]) it was 23%; in test [5] (at 50.0 µM), 26.1%; in test [6] (setting [7]) it was 8%; in test [6] (setting [8]) it was 11%; in test [6] (at 50.0 µM), 67.7%.

As for `CC(C)=CCC/C(C)=C/COC(=O)Nc1ccccc1`, the growth inhibition is -7% in test [1] (setting [7]); -5% in test [1] (setting [8]); 15.7% in test [1] (at 50.0 µM); -13% in test [2] (setting [7]); -7% in test [2] (setting [8]); 18.7% in test [2] (at 50.0 µM). Also, the growth inhibition in test [3] (setting [7]) was -2%; in test [3] (setting [8]), 17%; in test [3] (at 50.0 µM), 62.3%; in test [4] (setting [7]), -40%; in test [4] (setting [8]) it was -5%; in test [4] (at 50.0 µM), 61%. Further, the growth inhibition in test [5] (setting [7]) was -2%; in test [5] (setting [8]), -1%; in test [5] (at 50.0 µM), 52.8%; in test [6] (setting [7]), -13%; in test [6] (setting [8]) it was -11%; in test [6] (at 50.0 µM), 10.9%.

For `CCOC(=O)/C(=C\c1cccc(C(F)(F)F)c1)P(=O)(OCC)OCC`, the growth inhibition in test [1] (setting [7]) is 31%; in test [1] (setting [8]), 50%; in test [1] (at 50.0 µM), 75.7% (active); in test [2] (setting [7]), -8%; in test [2] (setting [8]), 74% (active); in test [2] (at 50.0 µM) it was 79% (active). For the same molecule, the growth inhibition in test [3] (setting [7]) was 3%; in test [3] (setting [8]), 55%; in test [3] (at 50.0 µM) it was 68.1%; in test [4] (setting [7]) it was 26%; in test [4] (setting [8]) it was 40%; in test [4] (at 50.0 µM) it was 42.1%. Moreover, the growth inhibition is 27% in test [5] (setting [7]); 85% (active) in test [5] (setting [8]); 71.8% (active) in test [5] (at 50.0 µM); 13% in test [6] (setting [7]); 82% (active) in test [6] (setting [8]); 52.2% in test [6] (at 50.0 µM).

On to `Cc1cc(N=O)c(NO)cc1C`, for which the growth inhibition in test [1] (setting [7]) was 3%; in test [1] (setting [8]), 29%; in test [1] (at 50.0 µM) it was 95.8% (active); in test [2] (setting [7]), 16%; in test [2] (setting [8]) it was 29%; in test [2] (at 50.0 µM), 79.7% (active). Further, the growth inhibition in test [3] (setting [7]) was 6%; in test [3] (setting [8]), 22%; in test [3] (at 50.0 µM), 79.7% (active); in test [4] (setting [7]) it was 2%; in test [4] (setting [8]), 16%; in test [4] (at 50.0 µM), 65.7%. For the same molecule, the growth inhibition in test [5] (setting [7]) was 28%; in test [5] (setting [8]), 61%; in test [5] (at 50.0 µM), 92.5% (active); in test [6] (setting [7]), 18%; in test [6] (setting [8]), 81% (active); in test [6] (at 50.0 µM), 88.8% (active).

On to `CCc1ccccc1NC(=O)C(C#N)C1=C(Cl)C(=O)c2ccccc2C1=O` (stereo not given), for which the growth inhibition in test [1] (setting [7]) is 53%; in test [1] (setting [8]), 98% (active); in test [1] (at 50.0 µM), 97.2% (active); in test [2] (setting [7]) it was 71% (active); in test [2] (setting [8]), 98% (active); in test [2] (at 50.0 µM) it was 98.7% (active). Further, the growth inhibition was 51% in test [3] (setting [7]); 98% (active) in test [3] (setting [8]); 97.3% (active) in test [3] (at 50.0 µM); 20% in test [4] (setting [7]); 98% (active) in test [4] (setting [8]); 50.9% in test [4] (at 50.0 µM). Besides, the growth inhibition in test [5] (setting [7]) is 94% (active); in test [5] (setting [8]), 98% (active); in test [5] (at 50.0 µM), 97.3% (active); in test [6] (setting [7]), 44%; in test [6] (setting [8]) it was 97% (active); in test [6] (at 50.0 µM), 98.1% (active).
